The assay concerns MAK. The note with it: concentration: 1 μM, replicates: in singlicate; n = 1.
In the case of `Nc1n[nH]c2cnc(-c3ccccc3)cc12` [SB-642124], the “%Inh” value is recorded as 37%.

Regarding `COc1cccc(C2=C(Nc3ccc(Cl)c(C(=O)O)c3)C(=O)NC2=O)c1` [SB-390769], the “%Inh” value amounted to 100%.

With `Cn1cc(-c2ccc3c(c2)CCN3C(=O)Cc2cccc(Cl)c2)c2c(N)ncnc21` [GSK2606590], the “%Inh” value stood at 6%.

In the case of `COc1cccc(-c2ccc3c(NC(=O)C4CC4)n[nH]c3n2)c1` [SB-710903], the “%Inh” value amounted to 24%.

Consider `Cc1ccc(C(=O)N2CC[C@@H](O)C2)cc1-n1c(C)cc(OCc2ccc(F)cc2F)c(Br)c1=O`, for which the “%Inh” value is 0%.

Take `O=c1[nH]cc(-c2ccc(N3CCOCC3)cc2)c2sc(-c3cn[nH]c3)cc12` [GSK2276055]: the “%Inh” value stood at 30%.

Regarding `COc1cc(Nc2ncc3c(C)nc(-c4cc5ccccc5[nH]4)n3n2)cc(OC)c1OC` [GW869516], the “%Inh” value is reported as 0%.

Take `O=C(Nc1cccc(-c2nn3ccccc3c2-c2ccnc(Nc3cccc(F)c3)n2)c1)c1c(F)ccc(F)c1Cl` [GSK357952]: the “%Inh” value came to 22%.

In the case of `CSc1cccc2c(-c3ccncn3)c(-c3ccc(F)cc3)nn12` [GW514786], the “%Inh” value was found to be 0%.

For the compound `COc1cc(Nc2nccc(-c3c(-c4cccc(NC(=O)c5c(F)cccc5F)c4)nn4ncccc34)n2)cc(OC)c1OC` [GSK327238], the “%Inh” value was 12%.

In the case of `Cc1ccc(S(=O)(=O)Nc2ccc(Nc3nccc(Nc4cccc5[nH]ncc45)n3)cc2)cc1` [GSK581271], the “%Inh” value is reported as 12%.

`O=C(Nc1cccc(-c2nn3ncccc3c2-c2ccnc(Nc3ccccc3)n2)c1)c1c(F)cccc1F` [GSK198271]: the “%Inh” value amounted to 19%.

The values are drawn from publication PMC5540273 (PLoS ONE, 2017).
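Note: KINOMEscan kinase panel screen.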
